Source: PubChem BioAssay (Tox21)
Results filed as inconclusive are left out. A number with no mark means an inactive call. The source made the active and inactive calls. Calls come from the whole dose curve; as a rule, active = well fitted curve in the direction sought with a large enough effect in the repeat runs; inconclusive = weak or mixed curves; inactive = no such curve, though single readings can be large; an effect the other way counts as inactive or inconclusive.

Molecular target: Cytochrome P450 2C9 (Homo sapiens) (UniProt P11712)
Assay: Cytochrome P450 Family 2 Subfamily C Member 9 (CYP2C9) small molecule antagonists: luciferase reporter qHTS assay (AID 1671198); note: potency is the fitted concentration of half-maximal effect
Settings: P450-Glo CYP2C9 enzyme assay, luciferin luminescence; series mostly up to 115 µM; activity change, negative = inhibition: at the top concentration
Method in brief: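 P450-Glo proluciferin substrate with CYP2C9 enzyme; 10 min RT preincubation, then NADPH regeneration 1 h at 37C; luciferin detection reagent 20 min RT, luminescence in relative luminescence units.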
% is set by controls: 0 for no effect and ±100 for the full control effect.
Note: nearly all actives have a fitted effect of over 50% in size.

Chain of Cytochrome P450 2C9 (Homo sapiens) (P11712 whole entry, looked up): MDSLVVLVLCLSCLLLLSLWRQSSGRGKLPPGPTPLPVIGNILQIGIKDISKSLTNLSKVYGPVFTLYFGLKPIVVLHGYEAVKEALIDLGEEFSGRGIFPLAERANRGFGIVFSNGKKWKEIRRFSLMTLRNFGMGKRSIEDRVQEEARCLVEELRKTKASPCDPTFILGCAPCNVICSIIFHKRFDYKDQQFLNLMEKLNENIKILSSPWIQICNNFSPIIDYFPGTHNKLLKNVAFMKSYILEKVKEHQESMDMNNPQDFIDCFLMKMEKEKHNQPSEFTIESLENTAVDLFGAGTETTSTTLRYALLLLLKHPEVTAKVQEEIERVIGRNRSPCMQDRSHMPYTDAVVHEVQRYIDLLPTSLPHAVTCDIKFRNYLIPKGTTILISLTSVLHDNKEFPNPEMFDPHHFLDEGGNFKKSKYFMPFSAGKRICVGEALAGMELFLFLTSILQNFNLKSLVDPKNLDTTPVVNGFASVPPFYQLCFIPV

SMILES	Potency	activity change, negative = inhibition
Cc1ncc(CSSCc2cnc(C)c(O)c2CO)c(CO)c1O	8.71 µM (active)	
CC(C)COC(=O)c1ccccc1O		-13.4%
CCCCCCC(=O)OCC	71 µM (active)	
C=CC(=O)OCCCCCC		-7.59%
COc1cc(O)cc(O)c1		-8.52% [at 53 µM]
CCCCCCC(CCCCCCCCCCC(=O)OCC(COC(C)=O)OC(C)=O)OC(C)=O (centres undefined)	2.45 µM (active)	
C[N+](C)(C)CC[N+]1(C)Cc2c(Cl)c(Cl)c(Cl)c(Cl)c2C1		-0.369% [at 53 µM]
NC1CCN(c2cccc(Cl)n2)CC1		-16% [at 53 µM]
C(=C(c1ccccc1)c1ccccc1)c1ccccc1	5.03 µM (active)	
NC(=S)Nc1cccc2ccccc12		-2.82% [at 10.5 µM]
NCCN1CCNC1=O		-4.18%
COC(=O)CCCC(=O)O		-2.56%
C=C(C)C(=O)NCCCN(C)C		-6.48%
CC(C)(C)C(=O)/C=C/c1ccc(Cl)cc1	63.3 µM (active)	
CC(C)CCCC(C)CCCC(C)CCCCC(C)CCCC(C)CCCC(C)C (centres undefined)		-4.02% [at 53 µM]
N#CCN(CC#N)CCN(CC#N)CC#N		-13.1%
FC(F)(F)C(F)(F)C(F)(F)C(F)(F)C(F)(F)C(F)(F)C(F)(F)C(F)(F)C(F)(F)C(F)(F)F		-5.26% [at 10.5 µM]
C=CCOc1nc(OCC=C)nc(OCC=C)n1	15.9 µM (active)	
OCC(CO)(CO)COCC(CO)(CO)CO		-13.1%

SMILES	Potency	activity change, negative = inhibition
O=C1OC(=O)c2cc([N+](=O)[O-])ccc21		-9.97%
C/C=C1\C(=O)C[C@H]2[C@@H]3CCC4=CC(=O)CC[C@]4(C)[C@H]3CC[C@]12C	15.6 µM (active)	
OC1OC[C@@H](O)[C@H](O)[C@H]1O (some centres undefined)		-1.72%
CN1[C@@H]2CC[C@H]1CC(NC(=O)n1c(=O)[nH]c3ccccc31)C2 (some centres undefined)		6.09% [at 53 µM]
CCCCCC[C@@H](CCC)C(=O)O	34.7 µM (active)	
CCCCCCCCCCCCCCC		-8.9%
O=c1[nH]c2ccccc2c(=O)n1CCCl		-6.58% [at 53 µM]
Cc1cc(C)cc(OCC2CNC(=O)O2)c1 (centres undefined)		1.97% [at 53 µM]
CSc1ccc(C=O)cc1		-17.5%
CCCCOCC(C)OCC(C)O (centres undefined)		-10.5%
CC(C)=CC(=O)O		-5.67%
CC1CCN(CCCC(=O)c2ccc(F)cc2)CC1		-0.535% [at 53 µM]
Oc1cc(O)c2c(c1)O[C@H](c1ccc(O)c(O)c1)[C@H](O)C2		-13.2% [at 53 µM]
CCC(=O)Nc1cccc(N)c1		-17.3%
CC(C)(C)N(CCO)CCO		-8.01%
C#CC(O)CCCCC (centres undefined)		-10.9%
CN(C)CCOC(c1ccc(Cl)cc1)c1ccccn1 (centres undefined)		1.78% [at 53 µM]
CCN(CC)C(=O)c1ccc(O)c(OC)c1		14.1% [at 53 µM]

Molecular target: Cytochrome P450 1A2 (Homo sapiens) (UniProt P05177)
Assay: Cytochrome P450 Family 1 Subfamily A Member 2 (CYP1A2) small molecule antagonists: luciferase reporter qHTS assay (AID 1671199); note: potency is the fitted concentration of half-maximal effect
Settings: P450-Glo CYP1A2 enzyme, luciferin luminescence, 1 h; series mostly up to 53 µM; activity change, negative = inhibition: at the top concentration
Method in brief: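 Luminescence readout (relative luminescence units) after luciferin detection reagent, 20 min RT. Preceded by 1 h room-temperature CYP1A2 reaction with NADPH regeneration solution following 10 min compound preincubation with enzyme and proluciferin substrate. Furafylline positive control.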

Chain of Cytochrome P450 1A2 (Homo sapiens) (P05177 whole entry, looked up): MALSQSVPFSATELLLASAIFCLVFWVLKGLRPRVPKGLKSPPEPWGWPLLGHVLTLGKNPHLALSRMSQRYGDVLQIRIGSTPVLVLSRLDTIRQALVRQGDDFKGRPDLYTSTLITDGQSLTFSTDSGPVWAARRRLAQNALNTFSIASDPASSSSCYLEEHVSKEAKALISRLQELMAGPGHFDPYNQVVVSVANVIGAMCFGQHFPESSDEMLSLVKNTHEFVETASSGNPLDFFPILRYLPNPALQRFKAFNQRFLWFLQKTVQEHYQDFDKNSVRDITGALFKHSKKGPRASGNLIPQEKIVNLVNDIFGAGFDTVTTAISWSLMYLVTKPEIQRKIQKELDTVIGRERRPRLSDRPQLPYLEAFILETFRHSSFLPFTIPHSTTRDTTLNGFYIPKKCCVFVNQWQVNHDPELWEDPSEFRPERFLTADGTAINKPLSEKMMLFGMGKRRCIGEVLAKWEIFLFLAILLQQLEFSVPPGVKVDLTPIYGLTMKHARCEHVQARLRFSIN

SMILES	activity change, negative = inhibition	Potency
CCCCCCC(=O)OCC	-14.6% [at 115 µM]	
C=CC(=O)OCCCCCC	-24.2% [at 115 µM]	
C[N+](C)(C)CC[N+]1(C)Cc2c(Cl)c(Cl)c(Cl)c(Cl)c2C1	-5.35%	
C(=C(c1ccccc1)c1ccccc1)c1ccccc1		35.6 µM (active)
NC(=S)Nc1cccc2ccccc12	-26.4% [at 10.5 µM]	
NCCN1CCNC1=O	-23.3% [at 115 µM]	
COC(=O)CCCC(=O)O	-11.7% [at 115 µM]	
CC(C)(C)C(=O)/C=C/c1ccc(Cl)cc1		22.4 µM (active)
CC(C)CCCC(C)CCCC(C)CCCCC(C)CCCC(C)CCCC(C)C (centres undefined)	-3.71%	
FC(F)(F)C(F)(F)C(F)(F)C(F)(F)C(F)(F)C(F)(F)C(F)(F)C(F)(F)C(F)(F)C(F)(F)F	-15.3% [at 10.5 µM]	
C=CCOc1nc(OCC=C)nc(OCC=C)n1		6.33 µM (active)
C/C=C1\C(=O)C[C@H]2[C@@H]3CCC4=CC(=O)CC[C@]4(C)[C@H]3CC[C@]12C	-7.76%	
OC1OC[C@@H](O)[C@H](O)[C@H]1O (some centres undefined)	-16.3% [at 115 µM]	
CN1[C@@H]2CC[C@H]1CC(NC(=O)n1c(=O)[nH]c3ccccc31)C2 (some centres undefined)	8.2%	
CCCCCC[C@@H](CCC)C(=O)O	-9.33%	
CCCCCCCCCCCCCCC	-20.9% [at 115 µM]	
O=c1[nH]c2ccccc2c(=O)n1CCCl		5.49 µM (active)
CCCCOCC(C)OCC(C)O (centres undefined)	-18.9% [at 115 µM]	
CC1CCN(CCCC(=O)c2ccc(F)cc2)CC1	-11.1%	
Oc1cc(O)c2c(c1)O[C@H](c1ccc(O)c(O)c1)[C@H](O)C2	0.336%	
CCN(CC)C(=O)c1ccc(O)c(OC)c1	-14.7%	

Molecular target: Voltage-gated inwardly rectifying potassium channel KCNH2 (Homo sapiens) (UniProt Q12809)
Assay: Human Ether-a-go-go-Related Gene (hERG) channel small molecule antagonists: fluorescence cell-based qHTS assay (AID 1671200);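 note: hERG-expressing U2OS cells given a thallium stimulus after FluxOR II dye loading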
Settings: hERG-U2OS cells, FluxOR thallium flux fluorescence; series mostly up to 76.8 µM; activity change, negative = inhibition: at the top concentration
Method in brief: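 First, 1000 cells per well are seeded and cultured overnight at 37 C. Next, FluxOR II dye is loaded for 1 h at room temperature, protected from light. After 10 more minutes, stimulus is added and fluorescence is read.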

Chain of Voltage-gated inwardly rectifying potassium channel KCNH2 (Homo sapiens) (Q12809 whole entry, looked up): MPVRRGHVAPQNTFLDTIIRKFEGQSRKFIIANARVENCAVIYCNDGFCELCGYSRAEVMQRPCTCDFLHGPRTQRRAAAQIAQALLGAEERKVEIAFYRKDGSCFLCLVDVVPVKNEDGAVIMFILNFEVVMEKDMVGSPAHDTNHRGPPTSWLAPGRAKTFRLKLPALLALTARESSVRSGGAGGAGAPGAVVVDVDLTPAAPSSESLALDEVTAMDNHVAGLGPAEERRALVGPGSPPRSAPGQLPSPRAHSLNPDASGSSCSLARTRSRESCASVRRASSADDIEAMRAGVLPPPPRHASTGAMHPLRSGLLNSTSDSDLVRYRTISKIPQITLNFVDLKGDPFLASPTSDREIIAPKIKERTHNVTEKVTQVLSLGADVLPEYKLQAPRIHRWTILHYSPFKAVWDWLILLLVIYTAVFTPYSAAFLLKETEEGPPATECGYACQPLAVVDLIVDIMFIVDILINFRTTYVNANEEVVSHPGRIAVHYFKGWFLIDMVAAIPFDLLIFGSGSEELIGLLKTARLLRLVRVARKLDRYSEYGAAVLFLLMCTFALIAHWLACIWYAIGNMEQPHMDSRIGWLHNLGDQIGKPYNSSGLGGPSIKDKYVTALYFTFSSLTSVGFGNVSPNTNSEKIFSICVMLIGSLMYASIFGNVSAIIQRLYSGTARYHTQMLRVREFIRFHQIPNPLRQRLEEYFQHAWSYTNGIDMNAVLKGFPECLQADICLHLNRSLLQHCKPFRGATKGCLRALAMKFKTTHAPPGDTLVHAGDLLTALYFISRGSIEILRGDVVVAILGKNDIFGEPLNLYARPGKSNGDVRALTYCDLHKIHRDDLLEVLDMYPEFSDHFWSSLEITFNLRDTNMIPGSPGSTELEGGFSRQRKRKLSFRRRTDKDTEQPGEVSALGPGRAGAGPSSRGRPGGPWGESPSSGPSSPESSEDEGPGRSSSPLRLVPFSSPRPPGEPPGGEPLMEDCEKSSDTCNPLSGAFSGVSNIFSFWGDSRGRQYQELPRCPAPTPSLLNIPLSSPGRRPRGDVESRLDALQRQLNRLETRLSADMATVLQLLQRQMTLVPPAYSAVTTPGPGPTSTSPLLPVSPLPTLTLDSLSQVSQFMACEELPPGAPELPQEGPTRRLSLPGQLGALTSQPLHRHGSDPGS

SMILES	activity change, negative = inhibition
Cc1ncc(CSSCc2cnc(C)c(O)c2CO)c(CO)c1O	1.93% [at 35.3 µM]
CC(C)COC(=O)c1ccccc1O	-14.6%
COc1cc(O)cc(O)c1	-1.07% [at 35.3 µM]
CCCCCCC(CCCCCCCCCCC(=O)OCC(COC(C)=O)OC(C)=O)OC(C)=O (centres undefined)	-0.961% [at 35.3 µM]
NC1CCN(c2cccc(Cl)n2)CC1	1.95% [at 35.3 µM]
C=C(C)C(=O)NCCCN(C)C	1.35%
N#CCN(CC#N)CCN(CC#N)CC#N	-1.31%
OCC(CO)(CO)COCC(CO)(CO)CO	1.84%
O=C1OC(=O)c2cc([N+](=O)[O-])ccc21	-4.74%
Cc1cc(C)cc(OCC2CNC(=O)O2)c1 (centres undefined)	-0.926% [at 35.3 µM]
CSc1ccc(C=O)cc1	-0.187%
CC(C)=CC(=O)O	-3.33%
CCC(=O)Nc1cccc(N)c1	-1.31%
CC(C)(C)N(CCO)CCO	2.61%
C#CC(O)CCCCC (centres undefined)	4.36%
CN(C)CCOC(c1ccc(Cl)cc1)c1ccccn1 (centres undefined)	-25.7% [at 35.3 µM]
